Measurements taken from PubChem BioAssay AID1159580 (chemical genetic matrix, 2015).
Out of some 5,500 compounds screened, about 2,000 (36%) were called active. Another 18% or so got no clear call; they are omitted. No stated cut-off is given here; in the data, active means normalized growth mostly below about 0.91 (no sharp cut-off); inconclusive means no clear call, values can overlap the other calls; inactive means mostly above about 0.92. The list shows a part of the results.

Experiment: chemical genetic growth profiling, strain panel (AID 1159580);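 further: tested at 20 µM; growth read once vehicle control cultures reached saturation at 30 °C; 1 = growth at the plate median or of vehicle wells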
Settings: S. cerevisiae deletion strains, growth OD

Measured: normalized growth

COc1c(Cl)ccc(Cl)c1C(=O)O
inactive: locus YAL013W, strain DEP1, stronger effect = lower value 1.01 | locus YAL021C, strain ccr4, stronger effect = lower value 0.972 | locus YAL026C, strain drs2, stronger effect = lower value 0.988 | locus YAL030W, strain snc1, stronger effect = lower value 0.984 | locus YBL061C, strain skt5, stronger effect = lower value 0.977 | locus YBR009C, strain hhf1, stronger effect = lower value 0.988 | locus YBR021W, strain FUR4, stronger effect = lower value 1.02 | locus YBR023C, strain chs3, stronger effect = lower value 0.995 | locus YBR171W, strain sec66, stronger effect = lower value 0.977 | locus YBR229C, strain ROT2, stronger effect = lower value 0.999 | locus YBR231C, strain swc5, stronger effect = lower value 0.968 | locus YBR279W, strain paf1, stronger effect = lower value 0.982 | locus YCL011C, strain gbp2, stronger effect = lower value 0.981 | locus YCL016C, strain dcc1, stronger effect = lower value 0.986 | locus YCL029C, strain bik1, stronger effect = lower value 1.02 | locus YCL061C, strain MRC1, stronger effect = lower value 0.985 | locus YCL069W, strain vba3, stronger effect = lower value 0.984 | locus YCR088W, strain abp1, stronger effect = lower value 0.978 | locus YDL005C, strain med2, stronger effect = lower value 0.975 | locus YDL035C, strain GPR1, stronger effect = lower value 1.02 | locus YDL040C, strain nat1, stronger effect = lower value 0.977 | locus YDL074C, strain BRE1, stronger effect = lower value 1.04 | locus YDL101C, strain DUN1, stronger effect = lower value 1.01 | locus YDL134C, strain PPH21, stronger effect = lower value 1.01 | locus YDL185W, strain tfp1, stronger effect = lower value 1.02 | locus YDL192W, strain arf1, stronger effect = lower value 1.02 | locus YDR001C, strain nth1, stronger effect = lower value 0.985 | locus YDR069C, strain doa4, stronger effect = lower value 0.976 | locus YDR101C, strain arx1, stronger effect = lower value 1.01 | locus YDR137W, strain rgp1, stronger effect = lower value 1.01 | locus YDR150W, strain NUM1, stronger effect = lower value 1 | locus YDR159W, strain sac3, stronger effect = lower value 0.972 | locus YDR162C, strain NBP2, stronger effect = lower value 1.01 | locus YDR195W, strain ref2 0.919 | locus YDR297W, strain sur2, stronger effect = lower value 0.993 | locus YDR318W, strain mcm21, stronger effect = lower value 1.02 | locus YDR334W, strain swr1, stronger effect = lower value 0.979 | locus YDR335W, strain msn5, stronger effect = lower value 0.985 | locus YDR388W, stronger effect = lower value 1.01 | locus YDR392W, strain spt3, stronger effect = lower value 0.999 | locus YDR502C, strain sam2, stronger effect = lower value 1.01 | locus YEL003W, strain gim4, stronger effect = lower value 0.985 | locus YEL037C, strain rad23, stronger effect = lower value 0.985 | locus YEL061C, strain CIN8 (second series), stronger effect = lower value 0.973 | locus YEL061C, strain CIN8, stronger effect = lower value 0.997 | locus YER015W, strain faa2, stronger effect = lower value 0.981 | locus YER016W, strain bim1, stronger effect = lower value 0.985 | locus YER110C, stronger effect = lower value 1.02 | locus YER111C, strain swi4, stronger effect = lower value 0.96 | locus YER155C, strain BEM2 (second series), stronger effect = lower value 0.982 | locus YER155C, strain BEM2, stronger effect = lower value 1.01 | locus YER167W, strain BCK2, stronger effect = lower value 1.02 | locus YFR010W, strain ubp6, stronger effect = lower value 0.983 | locus YGL078C, strain dbp3, stronger effect = lower value 1.01 | locus YGL086W, strain mad1, stronger effect = lower value 1.01 | locus YGL167C, strain pmr1, stronger effect = lower value 0.984 | locus YGL173C, strain kem1, stronger effect = lower value 0.982 | locus YGL227W, strain vid30, stronger effect = lower value 0.97 | locus YGL240W, strain doc1, stronger effect = lower value 0.961 | locus YGL248W, strain PDE1, stronger effect = lower value 1.01 | locus YGL253W, strain hxk2, stronger effect = lower value 0.993 | locus YGR078C, strain PAC10, stronger effect = lower value 1.01 | locus YGR135W, strain pre9, stronger effect = lower value 1.02 | locus YGR229C, strain SMI1, stronger effect = lower value 1.04 | locus YGR252W, strain gcn5, stronger effect = lower value 1.02 | locus YHR013C, strain ard1, stronger effect = lower value 0.957 | locus YHR027C, strain rpn1, stronger effect = lower value 0.995 | locus YHR030C, strain SLT2, stronger effect = lower value 1.01 | locus YHR079C, strain IRE1 (second series), stronger effect = lower value 1.01 | locus YHR094C, strain hxt1, stronger effect = lower value 1.01 | locus YHR129C, strain ARP1, stronger effect = lower value 1.01 | locus YHR142W, strain chs7, stronger effect = lower value 0.979 | locus YHR200W, strain rpn10, stronger effect = lower value 1 | locus YIL066C, strain RNR3, stronger effect = lower value 1.04 | locus YIL073C, strain SPO22, stronger effect = lower value 1.09 | locus YIL125W, strain kgd1, stronger effect = lower value 1.01 | locus YIR030C, strain dcg1, stronger effect = lower value 1.01 | locus YJL092W, strain hpr5, stronger effect = lower value 0.987 | locus YJL095W, strain BCK1 (second series), stronger effect = lower value 0.99 | locus YJL095W, strain BCK1, stronger effect = lower value 1.02 | locus YJL115W, strain asf1, stronger effect = lower value 0.976 | locus YJL129C, strain trk1, stronger effect = lower value 0.976 | locus YJL134W, strain LCB3, stronger effect = lower value 1.01 | locus YJL154C, strain vps35, stronger effect = lower value 0.992 | locus YJL164C, strain tpk1, stronger effect = lower value 0.987 | locus YJL166W, strain qcr8, stronger effect = lower value 0.997 | locus YJL168C, strain set2, stronger effect = lower value 1.01 | locus YJL187C, strain SWE1 (second series), stronger effect = lower value 1.01 | locus YJL187C, strain SWE1, stronger effect = lower value 0.99
